Measured values published in PubChem BioAssay (NCI).
The panel holds about 83,000 compounds, 20% with a hit somewhere; the sample as a whole holds those more often.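 A percent growth of 40 corresponds to 60% growth inhibition; 0 means no net growth; -100 means all cells died. Active threshold: below 10.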 A number with no mark means an inactive call. The source made the active and inactive calls.

Legend:
Experiment in all cases: NCI-60 one-dose screen, 48 h (100 = growth as untreated, 0 = no growth, -100 = all killed)
Conditions in all cases: 10 µM unless noted
HCT-15 colon = system: HCT-15 colon
HT29 colon = system: HT29 colon
SNB-75 CNS = system: SNB-75 CNS
SNB-19 CNS = system: SNB-19 CNS
U251 CNS = system: U251 CNS
PC-3 prostate = system: PC-3 prostate
SK-MEL-5 melanoma = system: SK-MEL-5 melanoma
LOX IMVI melanoma = system: LOX IMVI melanoma
SK-MEL-28 melanoma = system: SK-MEL-28 melanoma
UACC-62 melanoma = system: UACC-62 melanoma

Row | SMILES | growth (HCT-15 colon) | growth (HT29 colon) | growth (SNB-75 CNS) | growth (SNB-19 CNS) | growth (U251 CNS) | growth (PC-3 prostate) | growth (SK-MEL-5 melanoma) | growth (LOX IMVI melanoma) | growth (SK-MEL-28 melanoma) | growth (UACC-62 melanoma)
1 | CCn1cnc(C[C@H](NC(=O)[C@H](CCCCNC(=O)Nc2cc(C(F)(F)F)cc(C(F)(F)F)c2)NC(=O)Nc2cc(C(F)(F)F)cc(C(F)(F)F)c2)C(=O)OC)c1 | 48.1% [100 µM] | -99.4% [100 µM] (active) | -36.4% [100 µM] (active) | -36.5% [100 µM] (active) | -100% [100 µM] (active) | -38.5% [100 µM] (active) | -100% [100 µM] (active) | -100% [100 µM] (active) | -99.5% [100 µM] (active) | –
2 | CCOC(=O)C1=CCC(n2cc(C)c(=O)[nH]c2=O)O1 (configuration not stated) | 111% | 110% | 103% | 103% | 98.8% | 84.7% | – | 98.6% | 112% | 96%
3 | C/C(=C\CCc1ccoc1)CC/C=C(\C)CCCN1CCOCC1 | 23.8% | 22.7% | 60.9% | 67.5% | 44.3% | 55.9% | 15.6% | – | 80.4% | 62.5%
4 | COc1cccc2c1C(=O)c1c(O)c3c(c(O)c1C2=O)C[C@@](O)(C(C)=O)C[C@@H]3O[C@H]1C[C@H](N)[C@H](O)[C@H](C)O1 | 7.88% (active) | -13.5% (active) | -91.4% (active) | 2.11% (active) | 0.281% (active) | -26.3% (active) | -100% (active) | -35% (active) | -44.5% (active) | –
5 | CC(NC(=O)Oc1cccc2ccccc12)c1ccccc1 (configuration not stated) | 100% | 104% | 87.4% | 105% | 90.7% | 84.9% | 97% | 87.2% | 110% | –
6 | CCN(CC)CCOCC[C@H]1CC[C@H]2[C@@H]3[C@H](C)Cc4cc(OS(N)(=O)=O)ccc4[C@H]3CC[C@]12C | -37% (active) | -63.8% (active) | -42.7% (active) | -94.4% (active) | -71% (active) | -88.8% (active) | -90.4% (active) | -65% (active) | -91.1% (active) | –
7 | CCNCCCn1c2c(c3ccc(F)cc3c1=O)C(=O)c1cc(OC)cnc1-2 | 2.25% (active) | -14.9% (active) | -18.2% (active) | 12.1% | -25.8% (active) | -3.56% (active) | -99.1% (active) | -64.9% (active) | 8.91% (active) | –
8 | Cc1cnc2nc(-c3ccc(N(C)C)cc3)cn2c1 | 107% | 112% | 133% | 107% | 110% | 121% | 99.4% | 106% | 123% | –
9 | COc1ccc(C2=NN(C(C)=O)C(c3c(C)nn(-c4ccccc4)c3N3CCOCC3)C2)cc1 (configuration not stated) | 103% | 101% | 74.4% | 85.8% | 89.3% | 79.7% | 97.6% | 97.8% | 108% | –
10 | CN(C)c1ncnc2c1ncn2C1CCCCO1 (configuration not stated) | 100% | 109% | 86.4% | 97.1% | 108% | 91.3% | 107% | 101% | 97.6% | –
11 | COc1ccc(N2CCN(CC(=O)N3CCN(c4nnc(-c5ccccc5)c(-c5ccccc5)n4)CC3)CC2)cc1 | 35.9% | 26.1% | 70.2% | 62.8% | 46.7% | 22% | 13.9% | 44.6% | 71.3% | 56.7%
12 | CC12CCC3C(=CCc4cc(O)ccc43)C1CCC2=O (configuration not stated) | 96.1% | 94.5% | 104% | 103% | 98.7% | 88.9% | 97.5% | 102% | 103% | –
13 | CC[C@H]1CN2CCc3cc(OC)c(OC)cc3C2C[C@@H]1CC1NCCc2cc(OC)c(OC)cc21 (some centres not stated) | -18% (active) | -14.5% (active) | -52.2% (active) | -6.47% (active) | -10.2% (active) | -12% (active) | -88.7% (active) | -27.8% (active) | -14.4% (active) | –
14 | COC(=O)Nc1ccc2ccc3c(NC(=O)OC)ccc4ccc1c2c43 (tested in a mixture with another compound) | 35.6% | 30.6% | 50.7% | 60.8% | 41% | 48.4% | 37.3% | 32.9% | 73.3% | –
15 | NS(=O)(=O)c1ccc(N2CC(c3nc4ccccc4[nH]3)CC2=O)cc1 (configuration not stated) | 107% | 97.8% | 67.9% | 101% | 99.7% | 90.8% | 99.8% | 94.2% | 103% | –
16 | CN(C)c1ccc(-c2nc3ncc(Br)cc3o2)cc1 | 115% | 110% | 103% | 91% | 100% | 83.3% | 99.8% | 98.4% | 120% | –
17 | c1ccc(COc2ccc(Nc3ncnc4c3cnn4-c3ccccc3)cc2)cc1 | 72.4% | 116% | 102% | 96% | 106% | 88.5% | 94.3% | – | 96% | –
18 | Cc1sc2nc(N3CCCCC3)[nH]c(=O)c2c1C | 103% | 88.6% | 91% | 92.4% | 92.4% | 76.4% | 96.9% | 99% | 103% | 97.5%
19 | O=c1[nH]cc(Nc2cc(Cl)c3nonc3c2[N+](=O)[O-])c(=O)[nH]1 | 103% | 132% | 119% | 95.4% | 98.6% | 92.9% | 105% | 95% | 83.2% | –
20 | C/C(=C\CCc1ccsc1)CC/C=C(\C)CCCN1CCSCC1 | 82.5% | 88.1% | 101% | 96.1% | 88.5% | 80.4% | 77.2% | – | 94.6% | 77%
21 | C/C(=C\CCc1ccoc1)CC/C=C(\C)CCCN1CCSCC1 | 43.3% | 45.8% | 93.4% | 87.8% | 76.7% | 84.3% | 37.8% | – | 88.7% | 75.3%
22 | CCCn1c(N)c(C(=O)CNc2ccc(I)cc2)c(=O)[nH]c1=O | 22.7% | 41.7% | 81.8% | 88.7% | 28.8% | 60.9% | 60.2% | 18.7% | 51.7% | –
23 | Cc1ccccc1NC(=O)NC(CC(N)=O)c1ccc2c(c1)nc(-c1cccc(Oc3ccc(C(C)(C)C)cc3)c1)n2CCCN1CCCCC1C (configuration not stated) | 92.3% | -34.6% (active) | 62.5% | 46.2% | -74.2% (active) | – | -73% (active) | -73% (active) | -71.7% (active) | 82.7%
24 | COc1ccc(C2CC(c3ccc4c(c3)OCO4)=NN2C=O)cc1 (configuration not stated) | 102% | 98% | 76.4% | 93.9% | 102% | 93.4% | – | 95.4% | 107% | 82.1%
25 | CC(C)=CCCC(C)c1ccc(C)c2c1OCN(CC1CCNCC1)C2 (configuration not stated) | 39.8% | -68.5% (active) | 89.3% | 78.2% | -2.5% (active) | 59.4% | – | -70.5% (active) | 92.5% | 63.5%
26 | CC(=O)N1N=C(c2ccc3c(c2)OCO3)CC1c1c(C)nn(-c2ccccc2)c1N(C)Cc1ccccc1 (configuration not stated) | 79.2% | 49.8% | 78.7% | 64.8% | 72.3% | – | 79.8% | 86.5% | 93.3% | 49.5%
27 | COC(=O)C1CCN(S(=O)(=O)c2ccc(-c3ccccc3)cc2)CC1 | 110% | 109% | 87.8% | 98.5% | 111% | – | 107% | 107% | 105% | 98.2%
28 | COC(=O)c1c(NC(=O)CSc2nnnn2-c2ccc(OC)cc2)sc(C)c1C | 101% | 107% | 79.4% | 102% | 99.6% | – | 115% | 91.2% | 108% | 74.8%
29 | COc1cc(/C=C2\SC(N3CCCCC3)=NC2=O)ccc1OCCCCCCOc1ccc(/C=C2\SC(N3CCCCC3)=NC2=O)cc1OC | 25.5% | -13.8% (active) | 18.8% | 44% | -3.37% (active) | 34% | – | -44.7% (active) | 12.7% | 17.6%
